Results as given in PubChem BioAssay AID1159580 (chemical genetic matrix, 2015).
Out of some 5,500 compounds screened, about 2,000 (36%) were called active. Another 18% or so got no clear call; they are omitted. Cut-off read from the data, not from the text of the source: active = normalized growth mostly below about 0.91 (no sharp cut-off); inconclusive = no clear call, values can overlap the other calls; inactive = mostly above about 0.92. The list shows a part of the results.

Test: chemical genetic growth profiling, strain panel (AID 1159580);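 note: tested at 20 µM; growth read once vehicle control cultures reached saturation at 30 °C; 1 = growth at the plate median or of vehicle wells; lower values mean less growth of the strain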
Conditions: S. cerevisiae deletion strains, growth OD
[1] = locus YDR150W, strain NUM1, active compounds read low
[2] = locus YNL153C, strain GIM3, active compounds read low
[3] = locus YNL322C, strain KRE1, active compounds read low
[4] = locus YPL055C, strain LGE1, active compounds read low
[5] = locus YPL241C, strain CIN2, active compounds read low
[6] = locus YAL040C, strain CLN3, active compounds read low
[7] = locus YCL061C, strain MRC1 (second series), active compounds read low
[8] = locus YDR363W, strain ESC2, active compounds read low
[9] = locus YER002W, strain NOP16, active compounds read low
[10] = locus YNL128W, strain TEP1, active compounds read low
[11] = locus YNL175C, strain NOP13, active compounds read low
[12] = locus YNL197C, strain WHI3, active compounds read low
[13] = locus YNL224C, strain SQS1, active compounds read low
[14] = locus YOR083W, strain WHI5 (second series), active compounds read low

Measured: normalized growth

COc1ccc(/C=C2/C(=O)N(c3cccc(Cl)c3)N=C2C)cc1
inactive: locus YAL013W, strain DEP1, active compounds read low 0.983 | locus YBR229C, strain ROT2, active compounds read low 0.963 | locus YDL101C, strain DUN1, active compounds read low 1 | locus YDL134C, strain PPH21, active compounds read low 0.991 | [1] 1 | locus YEL061C, strain CIN8, active compounds read low 0.964 | locus YGR078C, strain PAC10, active compounds read low 0.962 | locus YJR043C, strain POL32, active compounds read low 1.03 | locus YJR075W, strain HOC1, active compounds read low 0.934 | locus YLR058C, strain SHM2 (second series), active compounds read low 0.963 | locus YMR263W, strain SAP30, active compounds read low 0.989 | [2] 0.999 | locus YNL298W, strain CLA4 (second series), active compounds read low 0.839 | [3] 0.973 | locus YOL006C, strain TOP1, active compounds read low 0.849 | [4] 0.961 | [5] 0.897
active: locus YHR030C, strain SLT2, active compounds read low 0.53 | locus YHR087W, strain rtc3, active compounds read low 0.866 | locus YJL187C, strain SWE1, active compounds read low 0.921 | locus YLR039C, strain RIC1, active compounds read low 0.62 | locus YLR085C, strain ARP6, active compounds read low 0.744 | locus YLR262C, strain YPT6, active compounds read low 0.699 | locus YML094W, strain GIM5, active compounds read low 0.865 | locus YMR219W, strain ESC1, active compounds read low 0.938 | locus YNR030W, strain Alg12, active compounds read low 0.88 | locus YPR135W, strain CTF4, active compounds read low 0.599

Cn1c(=O)c2c(nc(/C=C/c3cccc(Cl)c3)n2C)n(C)c1=O
inactive: [6] 0.996 | [7] 0.981 | [8] 1.05 | [9] 1.01 | locus YGR229C, strain SMI1, active compounds read low 0.996 | [10] 0.993 | [2] 0.946 | [11] 0.969 | [12] 0.954 | [13] 0.995 | [3] 1.02 | [14] 0.964 | [4] 1.03 | [5] 0.995

Cn1cc(C(=O)OCC2CCN(CCNS(C)(=O)=O)CC2)c2ccccc21
inactive: [6] 1 | [7] 1.01 | [1] 1.01 | [8] 1 | [9] 1.01 | locus YMR307W, strain GAS1, active compounds read low 1 | [10] 1.03 | [2] 1.04 | [11] 1.05 | [12] 1.06 | [13] 1.05 | [14] 1.03
